# Source: PubChem BioAssay (NCATS)
# Inconclusive results are not listed. Active and inactive are the calls of the source. The call rests on the fitted dose curve; in most records, active means well fitted inhibition curve with a large enough effect; inconclusive means small, poorly fitted or top-dose-only effect; inactive means flat fitted curve, though single readings scatter.
# Key:
# CRL-7250 = normal cell line; assay: Cytotoxic Profiling of Annotated Libraries Using Quantitative High-Throughput Screening (AID 1296008); details: Five cell lines viability, CellTiter-Glo ATP luminescence, 48-72 h; max response: active compounds read low; further: nearly all actives have a fitted effect of over 60% in size
# Procedure, shortened: (§1)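 Compounds were pin-transferred onto cells and incubated 48 or 72 hr at 37 degree Celsius, 95% humidity. CellTiter-Glo was added, plates sat 10 min at room temperature, then ATP-coupled luminescence was imaged as the viability read-out.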
# HEK293 = assay: as above; details: Five cell lines viability, CellTiter-Glo ATP luminescence, 48-72 h; max response: active compounds read low
# Procedure, shortened: as §1
# On the % scale 0 is the no-effect control and ±100 the full control effect; potency means the concentration at half of the fitted maximal effect.
structure (smiles),measurement,setting,value
OC1CCC(Nc2ncc3nc(Nc4c(F)cc(F)cc4F)n([C@H]4CCOC4)c3n2)CC1 (stereo partly drawn),max response,CRL-7250,-2.71% (inactive)
same,outcome,HEK293,inactive
CS(=O)(=O)N(CC(=O)NCC1CC1)c1cc(C(F)(F)F)ccc1Cl,max response,CRL-7250,-0.912% (inactive)
same,max response,HEK293,0.809% (inactive)
C[C@@H]1O[C@@H](O[C@@H]2[C@@H](O)[C@H](O[C@H]3CC[C@@]4(C)C(CC[C@]5(C)C4CC=C4[C@@H]6CC(C)(C)CC[C@]6(C(=O)O[C@@H]6O[C@H](CO)[C@@H](O)[C@H](O)[C@H]6O)CC[C@]45C)C3(C)C)O[C@H](C(=O)O)[C@H]2O)[C@H](O)[C@H](O)[C@H]1O (stereo partly drawn),outcome,CRL-7250,inactive
same,max response,HEK293,3.46% (inactive)
CN(C)C(=O)NC1CCC(CCN2CCN(c3cccc(Cl)c3Cl)CC2)CC1 (stereo not drawn),max response,CRL-7250,1.18% (inactive)
same,max response,HEK293,-2.35% (inactive)
COc1ccc2nc(S(=O)(=O)Cc3ncc(C)c(OC)c3C)[nH]c2c1,max response,CRL-7250,-21.3% (inactive)
same,Potency,HEK293,16400 nM (active)
CC1=C(COC2OC(CO)C(O)C(O)C2O)C(C(CO)C(=O)O)CC1 (stereo not drawn),max response,CRL-7250,2.58% (inactive)
same,max response,HEK293,-0.67% (inactive)
Clc1cc2c(NC3CCCC3)nnc(-c3ccncc3)c2cc1Cl,max response,CRL-7250,-13.3% (inactive)
same,max response,HEK293,-9.96% (inactive)
C[C@H]1O[C@@H](O[C@H]2CC[C@@]3(C)C(CC[C@]4(C)C3CC=C3C5CC(C)(C)CC[C@]5(C(=O)O)CC[C@]34C(=O)O)C2(C)C)[C@H](O)[C@@H](O)[C@@H]1O (stereo partly drawn),outcome,CRL-7250,inactive
same,max response,HEK293,-5.54% (inactive)
Cc1c(C(=O)N2CCOc3ccc(-c4ccc(N)nc4)cc3C2)ccc(S(C)(=O)=O)c1F,Potency,CRL-7250,4610 nM (active)
same,Potency,HEK293,5800 nM (active)
COC(=O)[C@@H](O)[C@H]1[C@@]2(C)CC3(O)[C@@H](C(=O)[C@H]2O)[C@]24O[C@]25CC(=O)O[C@@H](c2ccoc2)[C@]5(C)CCC4[C@]13C (stereo partly drawn),outcome,CRL-7250,inactive
same,max response,HEK293,-0.209% (inactive)
CN(C)CC1CCOC1(c1ccccc1)c1ccccc1 (stereo not drawn),max response,CRL-7250,-5.19% (inactive)
same,max response,HEK293,-21.7% (inactive)
C=CC(C)(O)CC[C@H]1C(=C)CCC2[C@](C)(C(=O)O)CCC[C@@]21C (stereo partly drawn),max response,CRL-7250,2.31% (inactive)
same,max response,HEK293,-3.52% (inactive)
CC(C)(C)c1cc(Br)cc([C@H](CC(=O)O)NC(=O)CNC(=O)c2cc(O)cc(NC3=NCC(O)CN3)c2)c1 (stereo partly drawn),max response,CRL-7250,-6.62% (inactive)
same,max response,HEK293,-3.62% (inactive)
COc1c(C)c(OCC(O)C(C)(C)O)cc2c1COC2=O (stereo not drawn),max response,CRL-7250,4.27% (inactive)
same,max response,HEK293,-24.2% (inactive)
C=C(C)C1Cc2cc(C(=O)OC3OC(CO)C(O)C(O)C3O)ccc2O1 (stereo not drawn),max response,CRL-7250,-9% (inactive)
same,max response,HEK293,-15% (inactive)
CN[C@H](C(=O)N[C@H](C(=O)N(C)[C@H](/C=C(\C)C(=O)O)C(C)C)C(C)(C)C)C(C)(C)c1ccccc1,Potency,CRL-7250,5.2 nM (active)
same,Potency,HEK293,7.3 nM (active)
C=C1C(OC2OCC(O)C(O)C2O)CC2C(C)(C)C(O)CCC2(C)C1CC/C(C)=C\CO (stereo not drawn),max response,CRL-7250,-6.07% (inactive)
same,max response,HEK293,-24.4% (inactive)
CC(C)(O)/C=C/CC(C)(O)C1C(O)CC2(C)C3CCC4C(C)(C)C(=O)CCC4(C)C3CCC12C (stereo not drawn),max response,CRL-7250,-2.19% (inactive)
same,max response,HEK293,1.96% (inactive)
Cc1c(NC(=O)c2cc(C(N)=O)nc3cc(F)ccc23)c(C(F)(F)F)nn1Cc1ccc(C#N)cc1,max response,CRL-7250,-21.4% (inactive)
same,Potency,HEK293,86.2 nM (active)
C=C1C(O)C[C@@H]2C(C(=O)O)=CO[C@@H](O[C@@H]3O[C@H](CO)[C@@H](O)[C@H](O)[C@H]3OC(=O)c3ccc(O)cc3)[C@H]12 (stereo partly drawn),max response,CRL-7250,-1.69% (inactive)
same,max response,HEK293,-0.967% (inactive)
CC1(C)CC[C@@]2(C(=O)O[C@@H]3O[C@H](CO)[C@@H](O)[C@H](O)[C@H]3O)C(C1)C1=CCC3[C@@]4(C)CC[C@@H](O[C@@H]5O[C@H](C(=O)O)[C@@H](O[C@@H]6OC[C@@H](O)[C@H](O)[C@H]6O)[C@H](O[C@@H]6OC[C@](O)(CO)[C@H]6O)[C@H]5O)C(C)(C)C4CC[C@@]3(C)[C@]1(C)C[C@H]2O (stereo partly drawn),outcome,CRL-7250,inactive
same,max response,HEK293,-3.68% (inactive)
CCOCc1nc2c(N)nc3ccccc3c2n1CC(C)(C)O,max response,CRL-7250,-6.16% (inactive)
same,max response,HEK293,-5.94% (inactive)
COc1ccc([C@H]2CNC(=O)C2)cc1OC1CCCC1,max response,CRL-7250,-5.24% (inactive)
same,max response,HEK293,-1.53% (inactive)
COc1cc(O)cc(C)c1C(=O)OC1C(CO)OC(OC2C(O)C(O)C(O)C(O)C2O)C(O)C1O (stereo not drawn),max response,CRL-7250,-0.0302% (inactive)
same,max response,HEK293,4.85% (inactive)
